# In the supplement of paper PMC4022240:
# ± gives the standard deviation.
# T1: HaloTag-ATRX ADD domain (163-292)
# T1 chain: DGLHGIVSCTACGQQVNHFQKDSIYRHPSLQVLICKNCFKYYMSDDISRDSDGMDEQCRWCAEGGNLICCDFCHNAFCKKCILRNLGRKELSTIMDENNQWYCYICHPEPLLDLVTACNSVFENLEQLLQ
# B1: Unmod H2A variant K G N Y A E R V G A G A P (peptide)
# chain: KGNYAERVGAGAP
# B2: Unmod H2A variant R A K A K S R S S R A G L (peptide)
# chain: RAKAKSRSSRAGL
# B3: Unmod H2A variant R S S R A G L Q F P V G R (peptide)
# chain: RSSRAGLQFPVGR
# B4: Unmod H2A variant R A K A K T R S S R A G L (peptide)
# chain: RAKAKTRSSRAGL
# B5: Unmod H2A variant R A K S K S R S S R A G L (peptide)
# chain: RAKSKSRSSRAGL
# B6: Unmod H2A variant G A G A P V Y L A A V L E (peptide)
# chain: GAGAPVYLAAVLE
# B7: Unmod H2A variant A G L Q F P V G R V H R L (peptide)
# chain: AGLQFPVGRVHRL
# B8: Unmod H2A variant A G L Q F P V G R I H R L (peptide)
# chain: AGLQFPVGRIHRL
# B9: Unmod H2A variant K G N Y S E R V G A G A P (peptide)
# chain: KGNYSERVGAGAP
# B10: Unmod H2A variant K G N Y A E R I G A G A P (peptide)
# chain: KGNYAERIGAGAP
# Target: T1, HaloTag-ATRX ADD domain (163-292)
# Experiment: peptide microarray binding signal (635 nm), min-max normalized on array (fraction of array maximum); higher = stronger binding
# Settings: peptide region: Unmod H2A variant; binder concentration: 50 nM
# Method in brief: (§1)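 Triplicate spots of histone 13-mer peptide–cellulose conjugates with a Cy3 tracer were printed on nitrocellulose and probed for 1 h at 4°C with biotin-labelled HaloTag reader fusions (10 nM to 1 μM) plus streptavidin-Alexa Fluor 647 or rabbit histone antibodies (1:10,000 to 1:2,000) plus anti-rabbit Alexa 647. An Axon GenePix 4000B read the 635 nm channel. Binding signal is the spot-triplicate mean intensity after min-max scaling within each library.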
row,Binder,peptide microarray binding signal
1,B1,0.0103 ± 0.00041
2,B2,0.00771 ± 0.00081
3,B3,0.0275 ± 0.0053
4,B4,0.0117 ± 0.00045
5,B5,0.0102 ± 0.0014
6,B6,0.0133 ± 0.00042
7,B7,0.0745 ± 0.019
8,B8,0.0361 ± 0.0039
9,B9,0.019 ± 0.0052
10,B10,0.0345 ± 0.0048

# Same assay, conditions: peptide region: Unmod H2A variant; binder concentration: 500 nM
row,Binder,peptide microarray binding signal
1,B1,0.0165 ± 0.00062
2,B2,0.0133 ± 0.001
3,B3,0.0768 ± 0.0024
4,B4,0.0611 ± 0.039
5,B5,0.00576 ± 0.0015
6,B6,0.00505 ± 0.0014
7,B7,0.0998 ± 0.058
8,B8,0.0377 ± 0.0043
9,B9,0.0303 ± 0.012
10,B10,0.0994 ± 0.0054

# Target: HaloTag-ING2 PHD (mouse Ing2 200-280)
# Experiment: as above
# Settings: peptide region: Unmod H2A variant; binder concentration: 10 nM
# Method in brief: as §1
row,Binder,peptide microarray binding signal
1,B1,0.0105 ± 0.0025
2,B2,0.00615 ± 0.00015
3,B3,0.0177 ± 0.0021
4,B4,0.00531 ± 0.00038
5,B5,0.00645 ± 0.0004
6,B6,0.0031 ± 0.00049
7,B7,0.0252 ± 0.0093
8,B8,0.0334 ± 0.0037
9,B9,0.00692 ± 0.0004
10,B10,0.0206 ± 0.00047

# Same assay, conditions: peptide region: Unmod H2A variant; binder concentration: 100 nM
row,Binder,peptide microarray binding signal
1,B1,0.034 ± 0.0024
2,B2,0.0141 ± 0.0012
3,B3,0.0277 ± 0.0034
4,B4,0.0242 ± 0.0082
5,B5,0.0116 ± 0.0028
6,B6,0.0137 ± 0.00099
7,B7,0.0507 ± 0.015
8,B8,0.0514 ± 0.0061
9,B9,0.0104 ± 0.0025
10,B10,0.0279 ± 0.0038

# Target: anti-H3K4me3 antibody ab8580
# Experiment: as above
# Settings: peptide region: Unmod H2A variant; binder concentration: 1:2,000 dilution
# Method in brief: as §1
row,Binder,peptide microarray binding signal
1,B1,0.00546 ± 0.001
2,B2,0.000868 ± 0.00013
3,B3,0.00311 ± 0.00055
4,B4,0.00328 ± 0.00034
5,B5,0.000472 ± 4.5e-05
6,B6,0.000189 ± 8.9e-06
7,B7,0.00176 ± 0.00047
8,B8,0.00361 ± 0.0021
9,B9,0.00799 ± 0.00061
10,B10,0.00668 ± 0.0046

# Same assay, conditions: peptide region: Unmod H2A variant; binder concentration: 1:10,000 dilution
row,Binder,peptide microarray binding signal
1,B1,0.00171 ± 6.5e-05
2,B2,0.0012 ± 1.2e-05
3,B3,0.00148 ± 3.8e-05
4,B4,0.00165 ± 3.2e-05
5,B5,0.00165 ± 3.2e-05
6,B6,0.0016 ± 2.7e-05
7,B7,0.00793 ± 0.00092
8,B8,0.00628 ± 0.00018
9,B9,0.00223 ± 0.00022
10,B10,0.00953 ± 0.0009

# Target: anti-H3K9me3 antibody ab8898
# Experiment: as above
# Settings: peptide region: Unmod H2A variant; binder concentration: 1:2,000 dilution
# Method in brief: as §1
row,Binder,peptide microarray binding signal
1,B1,0.00116 ± 9.3e-05
2,B2,0.0004379 ± 4.2e-06
3,B3,0.0008004 ± 6.8e-06
4,B4,0.000966 ± 0.00011
5,B5,0.0005588 ± 5.2e-06
6,B6,0.000423 ± 1.1e-05
7,B7,0.00307 ± 0.00038
8,B8,0.00281 ± 0.00024
9,B9,0.00116 ± 9.9e-05
10,B10,0.005421 ± 1.8e-05

# Same assay, conditions: peptide region: Unmod H2A variant; binder concentration: 1:10,000 dilution
row,Binder,peptide microarray binding signal
1,B1,0.00075 ± 2.1e-05
2,B2,0.00098 ± 1.7e-05
3,B3,0.0011 ± 2.2e-05
4,B4,0.0011 ± 1.1e-05
5,B5,0.00127 ± 2.5e-05
6,B6,0.00104 ± 2.8e-05
7,B7,0.00542 ± 0.00044
8,B8,0.00686 ± 0.00042
9,B9,0.00115 ± 5.3e-05
10,B10,0.00611 ± 0.0016
